Compounds without any hit were thinned out: in the full panel of roughly 79,000, 15% have a hit. Activity calls are given as the source filed them. Cut-off read from the data, not from the text of the source: active = growth inhibition above about 70%; inactive = the rest.
What was measured:
[1] = NCI Yeast Anticancer Drug Screen. Data for the wt1 strain (AID 149);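 note: 0% = growth of vehicle-treated wt1 cultures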; settings: S. cerevisiae wt1 strain (SPY 50644) growth inhibition, hits give high values
Summary of the method: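 Readout: yeast growth inhibition, normalised to vehicle controls, in the wt1 strain exposed to test compounds.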

[2] = NCI Yeast Anticancer Drug Screen. Data for the rad50EPP+ strain (AID 151);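 note: 0% = growth of vehicle-treated control cultures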; settings: S. cerevisiae rad50 mutant strain, hits give high values
Summary of the method: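 Yeast strain carrying rad50 alteration (rad50EPP+) exposed to compounds; growth inhibition measured relative to vehicle-treated controls.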

[3] = NCI Yeast Anticancer Drug Screen. Data for the rad50 strain (AID 155);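 note: 0% = growth of vehicle-only cultures of the same strain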; settings: S. cerevisiae rad50 strain growth inhibition, hits give high values
Summary of the method: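 Compounds were tested on a yeast strain with an engineered DNA damage repair alteration; the reported value is growth inhibition normalised to vehicle treatment.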

[4] = NCI Yeast Anticancer Drug Screen. Data for the mec2-1 strain (AID 157); settings: S. cerevisiae mec2-1 strain, hits give high values
Summary of the method: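 mec2-1 yeast strain, carrying an alteration in DNA damage repair or cell cycle control, was exposed to compounds; growth inhibition was measured relative to vehicle-treated controls.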

[5] = NCI Yeast Anticancer Drug Screen. Data for the rad14 strain (AID 159);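 note: 0% = growth of vehicle-treated control cultures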; settings: S. cerevisiae rad14 strain growth inhibition, hits give high values
Summary of the method: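 Compound-treated yeast with a defined DNA-repair lesion; growth inhibition normalised to vehicle-treated cultures.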

[6] = NCI Yeast Anticancer Drug Screen. Data for the sgs1 mgt1 strain (AID 161);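 note: 0% = growth of cultures given vehicle only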; settings: S. cerevisiae sgs1 mgt1 strain, hits give high values
Summary of the method: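 Compounds are added to genetically altered yeast, and growth is compared with cultures given vehicle alone to give percent inhibition.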

[7] = NCI Yeast Anticancer Drug Screen. Data for the CLN2oe strain (AID 163);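 note: 0% = growth of vehicle-only control cultures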; settings: S. cerevisiae CLN2oe strain, hits give high values
Summary of the method: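 Yeast cells carrying a defined cell-cycle control alteration were exposed to test compounds. Growth inhibition was scored against vehicle-treated control cultures.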

[8] = NCI Yeast Anticancer Drug Screen. Data for the cln2 rad14 strain (AID 165);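 note: 0% = growth equal to vehicle treated cultures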; settings: S. cerevisiae cln2 rad14 strain, hits give high values
Summary of the method: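 Yeast carrying cln2 and rad14 alterations (cell cycle control and DNA damage repair) were exposed to compounds. Growth inhibition was measured against vehicle-treated controls.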

[9] = NCI Yeast Anticancer Drug Screen. Data for the bub3 strain (AID 167); settings: S. cerevisiae bub3 mutant strain, hits give high values
Summary of the method: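 Growth of a checkpoint-deficient yeast mutant is measured after compound exposure. Values represent inhibition relative to vehicle.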

[10] = NCI Yeast Anticancer Drug Screen. Data for the wt2 strain (AID 169);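 note: 0% = growth of vehicle-treated yeast cultures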; settings: S. cerevisiae wt2 strain growth inhibition, hits give high values
Summary of the method: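 Yeast cells were exposed to test compounds, and growth inhibition was measured relative to vehicle-treated controls.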

[11] = NCI Yeast Anticancer Drug Screen. Data for the mlh1 strain (AID 171);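 note: 0% = growth of vehicle-treated control cultures of the same strain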; settings: S. cerevisiae mlh1 strain growth inhibition, hits give high values
Summary of the method: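 Yeast carrying a defined genetic alteration in DNA damage repair or cell cycle control were exposed to test compounds. Growth inhibition was measured relative to vehicle-treated controls.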

[12] = NCI Yeast Anticancer Drug Screen. Data for the sgs1 strain (AID 173);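 note: 0% = growth of vehicle-only control cultures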; settings: S. cerevisiae sgs1 mutant, hits give high values
Summary of the method: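 Yeast mutant strains carrying defined defects in DNA damage repair or cell cycle control were exposed to test compounds. Growth inhibition was scored against vehicle-treated controls.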

[13] = NCI Yeast Anticancer Drug Screen. Data for the mlh1 rad18 strain (AID 175); settings: S. cerevisiae mlh1 rad18 strain growth inhibition, hits give high values
Summary of the method: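 Growth inhibition of the yeast strain was measured after compound exposure and expressed relative to vehicle-treated controls. The strain carries defined defects in DNA damage repair.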

[14] = NCI Yeast Anticancer Drug Screen. Data for the rad18 strain (AID 177); settings: S. cerevisiae rad18 mutant growth inhibition, hits give high values
Summary of the method: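 Yeast carrying a defined DNA damage repair alteration were exposed to compounds. Growth inhibition was expressed relative to vehicle-treated controls.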

[15] = at 5.0 µM (retest, dose inferred, filed as 0.5)
[16] = at 50.0 µM (retest, dose inferred, filed as 5.0)

Measured: growth inhibition

CC[N+]1(C)CCC(O)(/C=C/c2ccc(Cl)c(Cl)c2)C(C(=O)/C=C/c2ccc(Cl)c(Cl)c2)C1 (stereo unspecified)
active: [1]; at 11.0 µM 99% | [1]; at 33.0 µM 99% | [1]; at 100.0 µM 98% | [2]; at 3.7 µM 85% | [2]; at 11.0 µM 99% | [2]; at 33.0 µM 99% | [2]; at 100.0 µM 99% | [3]; [15] 85% | [3]; at 11.0 µM 99% | [3]; at 33.0 µM 99% | [3]; [16] 98% | [3]; at 50.0 µM 99.5% | [3]; at 100.0 µM 98% | [4]; at 3.7 µM 88% | [4]; [15] 86% | [4]; at 11.0 µM 99% | [4]; at 33.0 µM 99% | [4]; [16] 99% | [4]; at 50.0 µM 99.3% | [4]; at 100.0 µM 99% | [5]; at 11.0 µM 99% | [5]; at 33.0 µM 99% | [5]; at 100.0 µM 99% | [6]; [15] 88% | [6]; [16] 98% | [6]; at 50.0 µM 99.5% | [7]; at 11.0 µM 99% | [7]; at 33.0 µM 98% | [7]; at 100.0 µM 99% | [8]; [16] 99% | [8]; at 50.0 µM 99% | [9]; [15] 90% | [9]; at 11.0 µM 98% | [9]; at 33.0 µM 99% | [9]; [16] 99% | [9]; at 50.0 µM 99.1% | [9]; at 100.0 µM 96% | [10]; at 11.0 µM 99% | [10]; at 33.0 µM 99% | [10]; at 100.0 µM 99% | [11]; at 11.0 µM 99% | [11]; at 33.0 µM 99% | [11]; at 100.0 µM 99% | [12]; at 3.7 µM 71% | [12]; at 11.0 µM 99% | [12]; at 33.0 µM 99% | [12]; at 100.0 µM 98% | [13]; [15] 82% | [13]; [16] 99% | [13]; at 50.0 µM 99.2% | [14]; at 3.7 µM 77% | [14]; at 11.0 µM 99% | [14]; at 33.0 µM 99% | [14]; at 100.0 µM 99%
inactive: [1]; at 1.2 µM -29% | [1]; at 3.7 µM 30% | [2]; at 1.2 µM 12% | [3]; at 1.2 µM 7% | [3]; at 3.7 µM 52% | [4]; at 1.2 µM 36% | [5]; at 1.2 µM 6% | [5]; at 3.7 µM 39% | [7]; at 1.2 µM -8% | [7]; at 3.7 µM 15% | [8]; [15] 46% | [9]; at 1.2 µM 0% | [9]; at 3.7 µM 20% | [10]; at 1.2 µM -4% | [10]; at 3.7 µM 29% | [11]; at 1.2 µM 6% | [11]; at 3.7 µM 45% | [12]; at 1.2 µM 15% | [14]; at 1.2 µM 29%

CN(NC(=O)/C(=C/C=C/c1ccccc1)NC(=O)c1ccccc1)C1=C(Cl)C(=O)[N+](c2ccccc2)=CC1
active: [2]; at 100.0 µM 79% | [6]; at 50.0 µM 79.8% | [9]; [16] 72% | [9]; at 50.0 µM 70.4% | [12]; at 33.0 µM 70% | [13]; at 50.0 µM 84.4%
inactive: [1]; at 1.2 µM 0% | [1]; at 3.7 µM 2% | [1]; at 11.0 µM 15% | [1]; at 33.0 µM 38% | [1]; at 100.0 µM 40% | [2]; at 1.2 µM 1% | [2]; at 3.7 µM 7% | [2]; at 11.0 µM 37% | [2]; at 33.0 µM 69% | [3]; at 1.2 µM -4% | [3]; at 3.7 µM -1% | [3]; [15] -3% | [3]; at 11.0 µM 34% | [3]; at 33.0 µM 63% | [3]; [16] 30% | [3]; at 50.0 µM 58.1% | [3]; at 100.0 µM 67% | [4]; at 1.2 µM 0% | [4]; at 3.7 µM 6% | [4]; [15] -12% | [4]; at 11.0 µM 16% | [4]; at 33.0 µM 37% | [4]; [16] 2% | [4]; at 50.0 µM 35.2% | [4]; at 100.0 µM 49% | [5]; at 1.2 µM -1% | [5]; at 3.7 µM -4% | [5]; at 11.0 µM 2% | [5]; at 33.0 µM 13% | [5]; at 100.0 µM 29% | [6]; [15] -6% | [6]; [16] 8% | [7]; at 1.2 µM -1% | [7]; at 3.7 µM 5% | [7]; at 11.0 µM 19% | [7]; at 33.0 µM 40% | [7]; at 100.0 µM 44% | [8]; [15] 30% | [8]; [16] 35% | [8]; at 50.0 µM 15.8% | [9]; at 1.2 µM 1% | [9]; at 3.7 µM 11% | [9]; [15] -5% | [9]; at 11.0 µM 33% | [9]; at 33.0 µM 53% | [9]; at 100.0 µM 49% | [10]; at 1.2 µM -3% | [10]; at 3.7 µM 0% | [10]; at 11.0 µM 19% | [10]; at 33.0 µM 42% | [10]; at 100.0 µM 43% | [11]; at 1.2 µM 2% | [11]; at 3.7 µM 8% | [11]; at 11.0 µM 37% | [11]; at 33.0 µM 61% | [11]; at 100.0 µM 63% | [12]; at 1.2 µM 1% | [12]; at 3.7 µM 5% | [12]; at 11.0 µM 27% | [12]; at 100.0 µM 69% | [13]; [15] -2% | [13]; [16] 18%

From PubChem BioAssay (NCI)
